Laboratory results taken from PubChem BioAssay.
Activity calls are given as the source filed them. Unless noted, no rule for the calls is given here.

What was measured:
[1] = HepG2 liver cancer cell viability effects, profiling panel, resazurin fluorescence, 24 h, PK04 Diversity Set (AID 1172); settings: higher = more signal
[2] = basal S. cerevisiae growth modulation, no modifier, primary screen, OD600, strain BY4716, 24 h, basal condition (AID 1173); settings: OD600, 24 h, higher = more signal, called active from +8 up or from −8 down
[3] = MM1S myeloma cell viability, profiling panel, resazurin fluorescence, basal, 24 h, PK04 Diversity Set (AID 1174); settings: higher = more signal, called active from +8 up or from −8 down;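 also: MM1S multiple myeloma cell line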
[4] = target: Dihydroorotate dehydrogenase (quinone), mitochondrial (Plasmodium falciparum (isolate 3D7)) (UniProt Q08210); assay: PfDHODH enzyme inhibitors, primary screen, biochemical, C-terminal His tag, absorbance 600 nm (AID 1175); settings: DCIP absorbance 600 nm, higher = more signal, called active from +8 up or from −8 down;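 also: recombinant parasite enzyme with a five histidine tag at its C terminus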
[5] = P. aeruginosa biofilm formation inhibitors, primary screen, strain PAO1, LB-PBS medium, absorbance 600 nm (AID 1176); settings: P. aeruginosa PAO1 growth/biofilm, A600, 12 h; higher = more signal
[6] = S. cerevisiae RM11-1a growth modifiers, primary screen, strain RM11-1a, OD600, basal, 24 h (AID 1177); settings: OD600, 24 h, higher = more signal, called active from +8 up or from −8 down;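 also: cultures grown under basal conditions with no added stressor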
[7] = E. coli acrAB mutant growth effects, primary screen, E. coli filamentation inducers, strain DRC39, OD650, 24 h (AID 1178); settings: higher = more signal, called active from +8 up or from −8 down;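 also: growth measured as culture turbidity by optical density at 650 nm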
[8] = E. coli acrAB mutant growth effects, primary screen, E. coli filamentation inducers, strain DRC39, OD650, 48 h (AID 1179);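 also: screen aims at cell division blockers that make cells filament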; settings: E. coli DRC39 delta-acrAB growth, higher = more signal, called active from +8 up or from −8 down
[9] = RPMI8226 myeloma cell viability, profiling panel, resazurin fluorescence, basal, 24 h, PK04 Diversity Set (AID 1180); settings: higher = more signal;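 also: RPMI8826 multiple myeloma cell line at 5000 cells per well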
[10] = target: E3 ubiquitin-protein ligase XIAP (Homo sapiens) (UniProt P98170); assay: XIAP binders, primary screen, biophysical, small-molecule microarray, fluorescence 635 nm (AID 1181); settings: small-molecule microarray binding, higher = more signal;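 also: score merges 667 nm emission and signal to noise over triplicate slides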
[11] = test system: XIP peptide (Xip251-270) binding; assay: small-molecule binders of XIP peptide, primary screen, biochemical, small-molecule microarray, fluorescence 635/667 nm, 0.1 µg/mL protein (AID 1182); settings: fluorescent protein binding, 635 nm, higher = more signal, called active from +8 up or from −8 down
XIP peptide (Xip251-270) = assay: small-molecule binders of XIP peptide, primary screen, biochemical, small-molecule microarray, fluorescence 635/667 nm, 0.5 µg/mL protein (AID 1183); settings: small-molecule microarray binding, fluorescence 635 nm; higher = more signal
[12] = Plasmodium falciparum growth inhibition, primary screen, strain 3D7, DAPI fluorescence, 100 nL (AID 1184);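 also: parasites grown inside human red blood cells in medium with human serum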; settings: P. falciparum 3D7 growth, 3 d, higher = more signal
[13] = target: Homeobox protein Hox-A13 (Mus musculus) (UniProt Q62424); assay: inhibitors of HoxA13-DNA binding, primary screen, biochemical, fluorescence polarization, labeled oligonucleotide (AID 1185); settings: 15 min, higher = more signal, called active from +8 up or from −8 down
[14] = inhibitors of hydroxyurea-induced Chk1 phosphorylation, primary screen, imaging, HeLa, phospho-Chk1 antibody, percent positive cells (AID 1186); settings: hydroxyurea-induced phospho-Chk1 immunofluorescence imaging, higher = more signal
[15] = inhibitors of hydroxyurea-induced Chk1 phosphorylation, primary screen, imaging, HeLa, phospho-Chk1 nuclear intensity (AID 1187); settings: hydroxyurea-induced phospho-Chk1 immunofluorescence imaging, higher = more signal

Sequence of E3 ubiquitin-protein ligase XIAP (Homo sapiens) (P98170 whole entry, looked up): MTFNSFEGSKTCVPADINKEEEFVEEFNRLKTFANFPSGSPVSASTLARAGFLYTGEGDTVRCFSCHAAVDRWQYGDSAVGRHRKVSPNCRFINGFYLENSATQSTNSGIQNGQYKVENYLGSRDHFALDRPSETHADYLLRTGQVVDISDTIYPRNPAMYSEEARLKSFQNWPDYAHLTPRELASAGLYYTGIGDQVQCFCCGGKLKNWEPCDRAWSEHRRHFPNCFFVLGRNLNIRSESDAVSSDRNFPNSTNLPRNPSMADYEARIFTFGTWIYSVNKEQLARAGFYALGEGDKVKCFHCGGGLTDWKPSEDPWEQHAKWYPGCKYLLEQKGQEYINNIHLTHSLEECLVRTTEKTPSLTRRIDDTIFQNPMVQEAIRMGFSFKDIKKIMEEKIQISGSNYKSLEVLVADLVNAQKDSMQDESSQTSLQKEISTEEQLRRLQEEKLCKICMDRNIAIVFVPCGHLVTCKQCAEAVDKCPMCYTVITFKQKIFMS
Sequence of Homeobox protein Hox-A13 (Mus musculus) (Q62424 whole entry, looked up): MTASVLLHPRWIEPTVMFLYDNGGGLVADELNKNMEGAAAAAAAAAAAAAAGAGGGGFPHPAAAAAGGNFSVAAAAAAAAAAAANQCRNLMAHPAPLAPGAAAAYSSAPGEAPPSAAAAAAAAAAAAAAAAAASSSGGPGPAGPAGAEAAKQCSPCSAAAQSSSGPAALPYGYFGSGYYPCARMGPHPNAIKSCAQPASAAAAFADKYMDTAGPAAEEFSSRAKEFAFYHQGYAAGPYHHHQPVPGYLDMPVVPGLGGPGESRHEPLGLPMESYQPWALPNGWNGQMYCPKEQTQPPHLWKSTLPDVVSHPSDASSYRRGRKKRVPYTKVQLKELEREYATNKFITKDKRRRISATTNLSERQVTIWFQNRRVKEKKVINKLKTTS
Sequence of Dihydroorotate dehydrogenase (quinone), mitochondrial (Plasmodium falciparum (isolate 3D7)) (Q08210 whole entry, looked up): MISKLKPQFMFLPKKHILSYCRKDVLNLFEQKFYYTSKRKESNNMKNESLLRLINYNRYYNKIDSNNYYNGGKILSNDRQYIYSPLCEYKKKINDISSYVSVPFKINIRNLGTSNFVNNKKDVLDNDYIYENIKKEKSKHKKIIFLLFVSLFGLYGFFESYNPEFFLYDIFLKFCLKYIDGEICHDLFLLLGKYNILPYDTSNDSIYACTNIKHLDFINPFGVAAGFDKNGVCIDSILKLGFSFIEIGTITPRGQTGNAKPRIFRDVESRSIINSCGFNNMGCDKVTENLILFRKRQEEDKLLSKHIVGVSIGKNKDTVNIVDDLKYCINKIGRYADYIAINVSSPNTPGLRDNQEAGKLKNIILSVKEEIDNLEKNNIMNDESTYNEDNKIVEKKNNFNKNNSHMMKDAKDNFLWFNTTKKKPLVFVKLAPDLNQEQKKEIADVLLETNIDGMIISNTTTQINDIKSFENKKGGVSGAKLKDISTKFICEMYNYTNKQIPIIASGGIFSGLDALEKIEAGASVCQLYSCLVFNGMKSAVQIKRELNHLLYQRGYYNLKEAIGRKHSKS

SMILES	z-score [1]	z-score [2]	z-score [3]	composite z-score [4]	z-score [5]	z-score [6]	z-score [7]	z-score [8]	z-score [9]	composite z-score [10]	composite z-score [11]	composite z-score (XIP peptide (Xip251-270))	z-score [12]	z-score [13]	z-score [14]	z-score [15]
CC(C)C[C@@H]1NC(=O)[C@H]2C[C@@H](C(=O)NCCCCCNC(=O)CS)[C@@H](c3ccc(O)cc3)N2C1=O	-2.15	0.131 (inactive)	-0.297 (inactive)	0.204 (inactive)	0.767 (inactive)	0.665 (inactive)	-0.117 (inactive)	-0.942 (inactive)	-0.57	-0.0577	0.563 (inactive)	0.692	-0.92	-3.85 (inactive)	-0.37 (inactive)	-0.291 (inactive)
O=C1C2C=CC(C(O)c3cccs3)N(Nc3ccccc3)C2C(=O)N1c1ccccc1 (centres undefined)	-1.51	-3.05 (inactive)	-0.334 (inactive)	-0.116 (inactive)	1.06 (inactive)	-0.272 (inactive)	0.0187 (inactive)	-0.952 (inactive)	-0.717	0.0537	0.308 (inactive)	0.171	-0.459	-2.56 (inactive)	-0.719 (inactive)	-0.649 (inactive)
CCCCN1CC=CC23O[C@@H]4/C=C\CCC(C)OC(=O)C4[C@H]2C(=O)N(C(C)CO)[C@@H]3C1=O (some centres undefined)	0.0172	-0.0298 (inactive)	-0.289 (inactive)	-0.216 (inactive)	0.301 (inactive)	0.549 (inactive)	0.659 (inactive)	0.606 (inactive)	-0.175	0.0785	1.02 (inactive)	-0.369	0.105	-5.78 (inactive)	0.479 (inactive)	0.632 (inactive)
C=CCC(OC(C)=O)[C@@H]1[C@@H](N(Cc2cccc3ccccc23)C(=O)c2ccc(C)cc2)c2cc(OCCCO)ccc2N1C(=O)c1ccc2ccccc2n1 (some centres undefined)	0.374	-1.13 (inactive)	0.36 (inactive)	-1.35 (inactive)	-0.877 (inactive)	-1.88 (inactive)	0.257 (inactive)	0.91 (inactive)	0.78	-0.0535	0.655 (inactive)	-0.165	-0.344	-0.702 (inactive)	-0.39 (inactive)	-0.404 (inactive)
Cc1ccc(S[C@]2(C(=O)NCC(F)(F)F)CC(=O)N(C3CCCCC3)[C@@H]2c2ccc(CO)cc2)cc1	-0.473	-0.0396 (inactive)	0.273 (inactive)	-1.41 (inactive)	0.0309 (inactive)	0.309 (inactive)	0.457 (inactive)	1.01 (inactive)	0.149	-0.155	0.23 (inactive)	0.201	-0.703	-3.04 (inactive)	-0.418 (inactive)	-0.25 (inactive)
COc1cc2c(cc1O)C(c1ccc(CN3CCCC3)cc1)N(Cc1cccc(OC(F)(F)F)c1)CC2 (centres undefined)	-2.98	-16.5 (active)	-9.24 (active)	0.364 (inactive)	-0.103 (inactive)	-1.66 (inactive)	-4.72 (inactive)	-3.03 (inactive)	-6.78	0.0673	-0.153 (inactive)	0.156	-2.1	-2.99 (inactive)	0.0325 (inactive)	0.348 (inactive)
O=C1O[C@H](c2ccccc2)[C@H](c2ccccc2)N2[C@H]1[C@@H](C(=O)N1CCN(c3ncccn3)CC1)[C@]1(C(=O)Nc3ccccc31)[C@H]2c1ccc(O)cc1	-0.291	0.688 (inactive)	-0.73 (inactive)	0.447 (inactive)	0.641 (inactive)	2.29 (inactive)	0.179 (inactive)	0.481 (inactive)	-1.2	-0.13	0.0016 (inactive)	0.458	-0.976	-1.2 (inactive)	0.746 (inactive)	1.46 (inactive)
C=C(COC)C(=O)CC[C@@H](OC(C)=O)c1ccc(OCCO)cc1	-0.487	-0.997 (inactive)	-0.487 (inactive)	-5.2 (inactive)	0.98 (inactive)	0.423 (inactive)	-0.623 (inactive)	-0.432 (inactive)	-0.781	-0.0848	1.61 (inactive)	0.779	-0.964	-4.63 (inactive)	0.0887 (inactive)	0.241 (inactive)
C[C@]1(C(=O)NCC(F)(F)F)c2ccccc2C(=O)N(Cc2ccc(OC(F)(F)F)cc2)[C@H]1c1ccc(CO)cc1	0.2	-0.139 (inactive)	-0.296 (inactive)	0.182 (inactive)	1.48 (inactive)	-0.353 (inactive)	-0.414 (inactive)	-1 (inactive)	0.14	0.212	0.102 (inactive)	0.564	-0.231	-3.96 (inactive)	0.01 (inactive)	-0.125 (inactive)
